Shown are actives, neighbours in structure and some others; about 1.6% of the full set was active somewhere.
KCNQ2 inh: blocks the rat KCNQ2 potassium channel | CHO-K1 KCNQ2, FluxOR thallium flux, 20 min; stronger effect = lower value | 1.1% of 310,000 active | B-score at 10 µM | O88943;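 active = fluorescence ratio B-score at most minus 3 library SDs, with starting brightness B-score within 2 library SDs, cut at about -5.5 in these data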
KCNQ2 pot: potentiators of rat KCNQ2 potassium channel | O88943 | CHO-K1 KCNQ2, FluxOR thallium flux fluorescence; stronger effect = higher value | B-score at 10 µM | 0.54% of 310,000 active | AID 2239;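 active = fluorescence ratio B-score at least 3 SD of library B-scores, with initial fluorescence B-score within 3 of them, cut at about 5.3 in these data; same plate scores as AID 2156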;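 also: B-score of peak minus minimum over baseline fluorescence ratio after K+ and Tl+ stimulus; positive B-score means potentiation of KCNQ2 with more thallium influx and brighter signal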
Kir21 confirm: confirmation of mouse Kir2.1 potassium channel inhibitors | shares compounds with KCNQ2 pot | Kir2.1-expressing cells, FluxOR thallium flux fluorescence; stronger effect = lower value | Tl flux remaining, % of negative control (stronger effect = lower value), % at 10 µM | 41% of 2,300 active;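 active = Primary-screen hit whose thallium flux fell at least 3 control SD below untreated wells in both duplicates, with normal baseline fluorescence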;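 also: 0% = blank wells without stimulus and 100% = stimulated no-compound controls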
HEK293 Tl flux: counter-screen for Kir2.1 inhibitors: effect in parental HEK293 cells. shares compounds with KCNQ2 pot. FluxOR thallium flux fluorescence; 0% = unstimulated blank wells. FluxOR signal as % of negative control (100 = no effect), % at 10 µM. 19% of 2,300 active. AID 2105;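 active = dye signal at least 3 control SD above or below untreated wells in both duplicates, raw fluorescence within 3, either direction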;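 also: percent is based on the flux ratio of peak minus minimum fluorescence over baseline F0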
CHO-K1 ctr: counter-screen for KCNQ2 potentiators: effect in parental CHO-K1 cells; FluxOR thallium flux fluorescence; zero = vehicle mean+3SD, 100% = vehicle-minus-blank window; AID 2282; activity increase over 3SD of controls, % at 10 µM; shares compounds with KCNQ2 pot; 43% of 1,200 active;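 active = signal rise of at least 3 SD above the untreated control mean, in both duplicate wells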;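 also: counter screen of KCNQ2 potentiator hits so any rise reflects channel-independent effects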
KCNQ1 sel pot: selectivity of KCNQ2 potentiators: effect on human KCNQ1 | 28% of 1,200 active | shares compounds with KCNQ2 pot | CHO KCNQ1 stable, FluxOR thallium flux fluorescence; beyond 3SD, as % of vehicle-control signal | activation over 3SD threshold, % at 10 µM;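 active = fluorescence ratio rise of at least 3 SD of vehicle wells above their mean, in both replicate wells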;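 also: 0% = vehicle mean plus 3 SD and 100% = vehicle minus unstimulated blank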
Target sequence (P51787 whole entry, looked up): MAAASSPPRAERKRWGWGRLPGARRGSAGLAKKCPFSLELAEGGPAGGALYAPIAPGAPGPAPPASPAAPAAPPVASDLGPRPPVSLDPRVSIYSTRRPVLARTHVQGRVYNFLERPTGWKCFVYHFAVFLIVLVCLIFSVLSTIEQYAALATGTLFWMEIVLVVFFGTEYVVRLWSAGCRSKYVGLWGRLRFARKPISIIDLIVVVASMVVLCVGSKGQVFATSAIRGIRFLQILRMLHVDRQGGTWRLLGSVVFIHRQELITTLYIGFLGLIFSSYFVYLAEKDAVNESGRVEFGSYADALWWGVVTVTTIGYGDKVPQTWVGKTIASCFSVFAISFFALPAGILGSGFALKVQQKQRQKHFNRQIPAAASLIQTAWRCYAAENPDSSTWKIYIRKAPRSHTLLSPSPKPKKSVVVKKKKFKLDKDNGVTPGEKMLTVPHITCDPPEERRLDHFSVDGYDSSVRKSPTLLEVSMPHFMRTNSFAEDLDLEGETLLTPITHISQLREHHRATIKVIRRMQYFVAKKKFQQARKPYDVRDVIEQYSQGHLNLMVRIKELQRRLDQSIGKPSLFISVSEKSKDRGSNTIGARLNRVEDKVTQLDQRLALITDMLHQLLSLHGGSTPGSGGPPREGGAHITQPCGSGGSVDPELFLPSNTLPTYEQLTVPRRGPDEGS
KCNQ2 pot conf: rat KCNQ2 channel potentiator confirmation. potentiation, less the hit threshold, % at 10 µM. 68% of 1,200 active. shares compounds with KCNQ2 pot. CHO-KCNQ2 cells, FluxOR thallium flux fluorescence;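 active = fluorescence ratio rising 3 SD or more over the vehicle control mean in both replicates, plus primary screen hit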;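 also: peak minus minimum thallium fluorescence divided by baseline after K/Tl stimulus; 0% = vehicle mean plus 3 SD and 100% = vehicle minus unstimulated blank difference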
Kir21 spec: selectivity of KCNQ2 potentiators: effect on mouse Kir2.1; activity over 3SD threshold, % at 10 µM; 2% of 1,200 active; shares compounds with KCNQ2 pot; AID 2345; HEK293 Kir2.1, FluxOR thallium flux fluorescence;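 active = fluorescence ratio rise of at least 3 SD above the vehicle-control mean, seen in both replicates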;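 also: 0% = vehicle mean plus 3 SD and 100% = vehicle minus no-stimulus blank window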
KCNQ2 W236L pot: potentiates the retigabine-insensitive rat KCNQ2 W236L mutant channel. CHO KCNQ2-W236L, automated patch clamp current. current increase over 3SD of negative controls (%), stronger effect = higher value, % at 25 µM. 10% of 940 active. shares compounds with KCNQ2 pot;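 active = current increase at least 3 SD of the untreated controls above them in both duplicate recordings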
* = called active by the depositor; i = inactive; . = no result given.

SMILES	KCNQ2 inh	KCNQ2 pot	Kir21 confirm	HEK293 Tl flux	others
O=[N+]([O-])c1ccc(NC(=S)N2CCc3ccccc32)cc1	i	.	.	.
CCc1nc(SCC(=O)N2CCCC2)c2c(=O)n(C)c(=O)n(C)c2n1	i	0.95	.	.
O=C(CN1CCN(c2ccccn2)CC1)Nc1cccc(Br)c1	i	.	.	.
CN(CC(=O)Nc1cccc(F)c1)C(=O)CC1CCCCC1	i	.	.	.
CC(/C=C/C(=O)c1ccc(C)cc1)=C\c1ccccc1	i	.	.	.
O=[N+]([O-])c1ccc(NC(=S)NCc2ccncc2)cc1	i	1.6	.	.
CCOc1ccc(CN(C)C(=O)CNC(=O)c2ccccc2)cc1	i	.	.	.
O=C(Cn1ncc2c3ccccc3n(Cc3cccc(Cl)c3)c2c1=O)NCC1CCCO1 (stereo not given)	i	8.2*	i	i	CHO-K1 ctr=69*;KCNQ1 sel pot=-27;KCNQ2 pot conf=2.4*;Kir21 spec=-16;KCNQ2 W236L pot=i
CCCc1nc2sc3c(c2c(=O)n1NC(=O)CCC(=O)OC)CCCC3	i	9.3*	i	i	CHO-K1 ctr=6.2*;KCNQ1 sel pot=3.4*;KCNQ2 pot conf=31*;Kir21 spec=-25;KCNQ2 W236L pot=i
CCOc1ccc(S(=O)(=O)N2CCN(C(=O)c3ccccc3Cc3ccccc3)CC2)cc1	i	1.2	.	.
CC(C)N(Cc1ccccc1)C(=O)CCc1ccccc1	i	.	.	.
NS(=O)(=O)c1ccc(NCc2ccccc2OCc2ccc(F)cc2)cc1	i	6.6*	i	i	CHO-K1 ctr=38*;KCNQ1 sel pot=-16;KCNQ2 pot conf=2.5*;Kir21 spec=-54;KCNQ2 W236L pot=i
Cc1ccc(S(=O)(=O)Nc2cc(Cl)c(O)cc2C)cc1	i	.	.	.
CCC(Oc1ccccc1)C(=O)Nc1ccccc1N1CCCCC1 (stereo not given)	i	.	.	.
O=C(c1sc2cc(Cl)ccc2c1Cl)N1CCN(CCc2ccccn2)CC1	i	.	.	.
CC(C)Cc1ccc(C(C)C(N)=NCCc2ccccc2)cc1 (stereo not given)	i	.	i	i
COc1cccc(NS(=O)(=O)CC23CCC(CC2=O)C3(C)C)c1 (stereo not given)	i	.	.	.
CCn1c2ccccc2c2cc(NC(=O)CNCC3CCCO3)ccc21 (stereo not given)	i	1.9	48%*	i
CN(C)CCCN1c2ccccc2Sc2ccc(Cl)cc21	i	0.4	28%*	i
COc1ccc2nc(NC(=S)NC(=O)c3ccco3)sc2c1	i	13*	i	i	CHO-K1 ctr=3.0*;KCNQ1 sel pot=2.4*;KCNQ2 pot conf=6.4*;Kir21 spec=-28;KCNQ2 W236L pot=i
CN1CCN(CC#CC(C)(O)C2CC3C=CC2C3)CC1 (stereo not given)	i	5.4*	i	i	CHO-K1 ctr=-3;KCNQ1 sel pot=-39;KCNQ2 pot conf=-10;Kir21 spec=-37
CC1CCN(Cc2nnc(-c3cccc(Br)c3)o2)CC1	i	.	.	.
COCC(C)NC(=O)c1nn(Cc2ccccc2)c(=O)c2ccccc12 (stereo not given)	i	1.2	.	.
COc1ccc(OC)c(S(=O)(=O)N2CCN(c3ccccc3)CC2)c1	i	0.08	.	.
C=C(C)CSC1=C(C#N)C(c2ccccc2)CC(=O)N1 (stereo not given)	i	.	.	.
SMILES	KCNQ2 inh	KCNQ2 pot	Kir21 confirm	HEK293 Tl flux	others
O=c1c(-c2ccc(Cl)cc2)[n+]([O-])c2ccccc2n1O	i	6.3*	i	220%*	CHO-K1 ctr=-12;KCNQ1 sel pot=-23;KCNQ2 pot conf=-2;Kir21 spec=-43;KCNQ2 W236L pot=i
O=C(NC(=O)c1ccccc1O)c1ccc2c(c1)CCO2	i	.	.	.
Cc1nn(-c2ccccc2)c(N)c1-c1ccccc1	i	.	.	.
CC(Sc1ccccc1)C(=O)NCCc1ccccc1 (stereo not given)	i	.	.	.
CC(C)Cn1c(N)c(C(=O)COC(=O)CCNS(=O)(=O)c2ccccc2)c(=O)n(C)c1=O	i	0.81	.	.
COc1ccc(CNC(=O)CN(Cc2ccco2)C(=O)CCC(=O)Nc2ccccn2)cc1	i	1.5	.	.
CCCCn1c(-c2csc(CCC)c2)n[nH]c1=S	i	9.1*	i	172%*	CHO-K1 ctr=-14;KCNQ1 sel pot=-14;KCNQ2 pot conf=20*;Kir21 spec=-49;KCNQ2 W236L pot=i
CCOC(=O)c1c(-c2ccc(Cl)cc2)csc1NC(=O)CNCc1ccco1	i	.	.	.
CCCCc1cc(=O)oc2cc(C)cc(OC(C)C(=O)NC(Cc3c[nH]c4ccc(O)cc34)C(=O)O)c12 (stereo not given)	i	.	.	.
CC1CCCN(c2ccc(C(=O)OCC(=O)N3c4ccccc4Sc4ccccc43)cc2[N+](=O)[O-])C1 (stereo not given)	i	.	.	.
CCCOC(=S)NC(=O)c1sc2ccccc2c1Cl	i	20*	i	312%*	CHO-K1 ctr=22*;KCNQ1 sel pot=-12;KCNQ2 pot conf=55*;Kir21 spec=-12;KCNQ2 W236L pot=i
N#Cc1c(/N=C/c2cccnc2)sc2c1CCCC2	i	0.23	.	.
CC[n+]1c(/C=C/N(C)c2ccccc2)n(-c2ccccc2)c2ccc(-c3nc4ccccc4s3)cc21	-16*	-16	i	i
CCCCOC(=O)n1c(=S)oc2cc(Cl)ccc21	i	1.9	.	.
O=C(CN1CCN(Cc2ccc(Cl)cc2)CC1)N1CCc2ccccc21	i	0.49	35%*	i
Nc1nc(NCCCN2CCOCC2)nc(Nc2ccccc2F)c1[N+](=O)[O-]	i	.	.	.
COc1ccc(CC(=O)Nc2ccc(N3CCCC3)c(C)c2)cc1	i	6.8*	34%*	i	CHO-K1 ctr=9.8*;KCNQ1 sel pot=57*;KCNQ2 pot conf=22*;Kir21 spec=-99;KCNQ2 W236L pot=i
COC(CNc1ncnc2c1cnn2C)OC	i	0.15	.	.
CCN1CCN(C(=O)c2cn(CCOC)c(=O)c3c2c2ccccc2n3C)CC1	i	0.06	.	.
CC1CCCC(NC(=O)COC(=O)Cc2ccc(Br)cc2)C1C (stereo not given)	i	0.24	.	.
O=C(CSc1n[nH]c(-c2ccncc2)n1)Nc1ccccc1Cl	i	.	.	.
COc1cc(-c2nc3n(c(=O)c2C#N)CCS3)cc(OC)c1OC	i	.	.	.
COc1cc(/C=C2/SC(=S)NC2=O)ccc1OS(=O)(=O)c1ccc(C)cc1	i	40*	i	i	CHO-K1 ctr=0.8*;KCNQ1 sel pot=-20;KCNQ2 pot conf=-23;Kir21 spec=-50;KCNQ2 W236L pot=i
O=C1c2cccnc2C(=O)N1Cc1ccc(S(=O)(=O)N2CCOc3ccc(Cl)cc32)cc1	i	0.64	.	.
COC(=O)c1ccc(C(=O)OC)c(NC(=O)CCc2ccc(C)o2)c1	i	0.33	.	.
